Source: PubChem BioAssay (Broad Institute)
Sampled rows, rich in hits. Any-hit rate of the full collection: about 2.3%.
U2OS ROS induce: inducers of reactive oxygen species in cancer cells. U2OS ROS induction, H2DCF-DA fluorescence. ROS induction (% of piperlongumine), % at 10 µM. 2% of 46,000 active. AID 624156; in the data active = ROS induction above about 79%, passing the limit was not always enough;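 also: 0% = DMSO vehicle median and 100% = reference compound median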
YB-1 expr inh: YB-1 expression inhibition; U2OS, qRT-PCR YB-1 vs CDIP delta delta Cp, 16 h; stronger effect = higher value; zero = DMSO, each unit about twofold; delta delta Cp (YB-1 minus CDIP) (no concentration beside the values); 0.37% of 30,000 active; AID 434959;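 active = delta delta Cp rounded down to an integer at or above 3, about 3 SD of DMSO wells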;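 also: higher means less YB-1 transcript or more CDIP transcript relative to DMSO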
* hit, by the source's call; x = no result shown.

SMILES	U2OS ROS induce	YB-1 expr inh
c1ccc(-c2csc(N3CCC(c4ccccc4)C3)n2)cc1 (stereo not drawn)	-1	x
CCOC(=O)c1cc(S(=O)(=O)N(CC)c2ccccc2)cn1C	-5	x
COc1ccc(-c2csc(=Nc3cc(C(=O)O)ccc3C)o2)cc1	31	x
Cc1cc(Br)ccc1NC(=O)CN(C)S(=O)(=O)c1ccc(Cl)cc1	135*	x
C[C@H](CO)N1C[C@H](C)[C@H](CN(C)Cc2ccccc2)Oc2ncc(-c3cccc(C(F)(F)F)c3)cc2C1=O	42	0.14
C=CCNc1ncnc2c1sc1nc(CCCC)c3c(c12)CCCC3	58	x
COc1ccccc1-c1cc(C(F)(F)F)nc(S(=O)(=O)CCCC(=O)N2CCOCC2)n1	90*	x
Cc1ccc(S(=O)(=O)Nc2cccc3c2O[C@@H](CN(C)Cc2ccc(Oc4ccccc4)cc2)[C@H](C)CN([C@@H](C)CO)C3=O)cc1	10	0.057
Cc1cccc(-n2c(=O)c3c4c(sc3n3c(=S)[nH]nc23)CCCC4)c1	2	x
CN(C)CCCNC(=O)[C@@]1(c2ccc([N+](=O)[O-])cc2)CC(=O)N(C2CCCCC2)[C@@H]1c1ccc(CO)cc1I	31	0.15
Cc1nc(NCCc2ccccc2)c2c3c(sc2n1)CCCC3	127*	x
C[C@@H]1CCCCO[C@H](CN(C)C(=O)CCCN(C)C)[C@@H](C)CN([C@H](C)CO)C(=O)c2cc(NS(=O)(=O)c3ccccc3)ccc2O1	-17	4.9*
COc1ccc(CC(=O)N2c3ccccc3Sc3ccccc32)cc1OC	-2	x
Cc1ccc(S(=O)(=O)Nc2cccc3c2O[C@H](CN(C)Cc2ccc(Oc4ccccc4)cc2)[C@@H](C)CN([C@H](C)CO)C3=O)cc1	51	19*
COc1ccccc1NC(=O)CSc1nc2c(oc3ccccc32)c(=O)n1Cc1ccc(F)cc1	35	x
Cc1cc(=O)[nH]c(SCCCOc2ccccc2Cl)n1	12	x
O=C(Nc1ccc(Br)cc1)C1CC(=O)N(c2ccccc2)C(=Nc2ccccc2)S1 (stereo not drawn)	-14	x
O=C(CCC1CCCCC1)Nc1nc2ccccc2s1	-5	x
CCCCn1c(C(F)(F)F)nc2c(=O)oc3ccccc3c21	-3	x
FC(F)(F)c1cccc(Nc2ncnc3sc4c(c23)CCC4)c1	116*	x
CCCN(CCC)C(=O)c1ccccc1Cl	-2	x
COc1ccc(CNc2cc(-c3nn4c(C)nnc4s3)ccc2C)cc1OC	13	x
C[C@@H]1CN([C@@H](C)CO)C(=O)c2cccc(NS(=O)(=O)c3ccc(F)cc3)c2O[C@@H]1CN(C)Cc1ccc(-c2ccccc2)cc1	64	0.52
CC(C)(C)c1csc(-c2ccc(OC(F)(F)F)cc2)n1	-13	x
COc1ccc(NC(=O)Nc2ccc3c(c2)CC(=O)N([C@@H](C)CO)C[C@H](C)[C@H](CN(C)S(=O)(=O)c2ccc(F)cc2)O3)cc1	97*	0.35
SMILES	U2OS ROS induce	YB-1 expr inh
O=C(O)CN1C(=O)CCS(=O)(=O)c2ccccc21	-4	x
C[C@@H]1CN([C@H](C)CO)C(=O)Cc2cc(NS(=O)(=O)c3ccc(F)cc3)ccc2O[C@@H]1CN(C)Cc1ccc2c(c1)OCO2	19	0.23
CNC[C@@H]1Oc2ccc(NS(=O)(=O)c3c(C)noc3C)cc2CC(=O)N([C@H](C)CO)C[C@H]1C	99*	0.28
COc1ccccc1OCCCSc1nc(-c2ccccc2)cc(=O)[nH]1	126*	x
Cc1noc(C)c1S(=O)(=O)N(C)C[C@H]1Oc2c(NC(=O)c3ccc(-c4nccs4)cc3)cccc2C(=O)N([C@H](C)CO)C[C@H]1C	106*	-0.27
Cc1ccc(C(C)C)c(OCC(=O)Nc2cc(-c3nc4ncccc4o3)ccc2Cl)c1	-5	x
C=C(C(=O)O)[C@@H]1CC[C@@]2(C)CCC=C(C)[C@@H]2C1	-4	-0.12
COc1ccc(/C=C/C(=O)Nc2c3c(nc4c2CCC4)CCCC3)cc1OC	-7	x
CC(NCc1ccc(C(=O)O)s1)c1ccccc1 (stereo not drawn)	-8	x
C=C1C(=O)O[C@@H]2C[C@@]3(C)CC(=O)C=C(C)C3C[C@H]12 (stereo partly drawn)	111*	-0.32
C[C@H]1CN([C@@H](C)CO)C(=O)c2cccc(NC(=O)c3ccc(-c4nccs4)cc3)c2O[C@@H]1CN(C)Cc1ccc(C(=O)Nc2ccccc2N)cc1	159*	-0.023
Cc1ccc(S(=O)(=O)N(C)C[C@@H]2OCCCC[C@@H](C)Oc3ccc(NS(=O)(=O)c4ccc(Cl)cc4)cc3C(=O)N([C@H](C)CO)C[C@@H]2C)cc1	111*	-0.68
CCCN(CCC)C(=O)c1cc2c(n(-c3ccc(Cl)c(Cl)c3)c1=O)CC(C)(C)CC2=O	3	x
Clc1cccc(CNc2ccc3nnc(-c4ccccc4)n3n2)c1	20	x
CC(C)C[C@H]1C(=O)N2CCC[C@H]2[C@]2(O)O[C@](NC(=O)[C@@H]3C=C4c5cccc6[nH]c(Br)c(c56)C[C@H]4N(C)C3)(C(C)C)C(=O)N12	107*	0.28
Cc1ccc(COc2ccc(/C=C3/C(=N)N4C=CSC4=NC3=O)cc2Br)cc1	-4	x
